The record followed here is PubChem BioAssay (NCI).

Molecules are shown by their SMILES. Several values for one entry are separate records, joined by “and”; a condition that tells them apart may be missing. Equal entries are not always repeated. About 83,000 compounds went through this panel and 20% of them were active in at least one assay; those are over-represented in the sample as a whole.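 96-well plates, one dose, 48 hours. Percent growth reported; active if below 10.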 A number with no mark means an inactive call. Activity calls are given as the source filed them.

In the assay the test system is MDA-MB-468 breast. Put plainly: NCI-60 one-dose screen, 48 h (100 = growth as untreated, 0 = no growth, -100 = all killed). As to conditions: 10 µM unless noted.
For `COc1ccc(Oc2ccc(C3CC(c4cc(OC)c(OC)c(OC)c4)=NN3C(C)=O)cc2)cc1` (stereo unspecified), the growth is 4.96% (active).
Then `CCOC(=O)c1ccc2c(c1)c1c(C)c3cnccc3c(C)c1n2C`, with -81.8% (active); and `CCCCCCC/C(=N\N=C(N)N)c1ccc(O)cc1`, with -79.7% (active); and `COc1ccc(C2CC(c3ccccc3)=NN2C(=O)c2cc(OC)c(OC)c(OC)c2)cc1O` (stereo unspecified), with 41.3%.
For the molecule `C=C(C)[C@@H]1CC[C@]2(C(N)=O)CC[C@]3(C)[C@H](CC[C@@H]4[C@@]5(C)C/C(=C/c6ccco6)C(=O)C(C)(C)[C@@H]5CC[C@]43C)[C@@H]12`, the growth is 87.6%.
As to `Cc1cc(=O)oc2cc(OCCCOc3ccc(/C=C/C(=O)Nc4ccc(Cl)cc4)cc3)ccc12`, the growth is 73.9%.
`COc1ccc2c(c1)/C(=C\c1c[nH]c3ccc(F)cc13)C(=O)N2`: the growth was 2.93% (active).
In the case of `C=C(C)[C@@H]1CC[C@]2(C(=O)O)CC[C@]3(C)[C@H](CC[C@@H]4[C@@]5(C)C[C@@H](CC#Cc6ccccc6C)C(=O)C(C)(C)[C@@H]5CC[C@]43C)[C@@H]12` it was 17.2%.
Regarding `CSc1nc2sc3cccc(Cl)c3n2c(=N)c1C#N`, the growth is 90.4%.
Then `O=C(/C=C(/C=C/c1cccc2[nH]ccc12)OB(F)F)/C=C/c1cccc2[nH]ccc12`, with -57% (active); and `COc1cc(C(=O)/C=C/c2c(-c3cccs3)nc3sccn23)cc(OC)c1OC`, with -49.5% (active); and `Cc1nc2ccc(Nc3nc(Cl)nc(N4CCOCC4)n3)cc2n1Cc1ccccc1`, with 62.2%.
In the case of `Cc1ccc(NS(=O)(=O)c2ccc(-c3cnc(C4CC4)o3)cc2)cc1C` it was -25.6% (active); in that of `CS(=O)(=O)c1ccc(-c2nc3cc(Cl)ccc3n2CC(=O)N/N=C/c2ccc(Cl)cc2)cc1`, 96.6%.
Consider `COc1ccc2oc3c(C)c4c(c(C)c3c2c1)C(=O)N(Cc1ccccc1)C4=O`, for which the growth is 100%.
For `O=C(O)CCCCSc1ncnc2nc[nH]c12`, the growth is 96%.
In the case of `NC(=O)c1cccc(-n2ccc3cc(NC(=O)Nc4cc(C(F)(F)F)cc(C(F)(F)F)c4)ccc32)n1` it was 40.7%.
Turning to `COc1ccc2cc(-c3cc(OC)c(OC)c(OC)c3)c(=O)oc2c1`, the growth was 46.5%.
As for `O=C(O)C1CN(c2cccc(Cl)c2)N(c2cccc(Cl)c2)C1=O` (stereo unspecified), the growth was 78.7%.
In the case of `COc1ccc(OC)c(Nc2nc3nonc3nc2Nc2cccc(Br)c2)c1` it was 0.0908% (active); in that of `CC1=C(NCCN2CCCC2)C(=O)c2c(OCc3cccc(Cl)c3)cccc2C1=O`, 69.6%.
In the case of `FC(F)(F)c1ccc(-c2cnc(Cl)nc2N2CCC3(CC2)OCCO3)cc1`, the growth is 103%.
Regarding `CCC(=O)N1C/C(=C/c2ccc(Br)cc2)C(=O)/C(=C/c2ccc(Br)cc2)C1`, the growth is -91.5% (active).
As for `COc1ccc(/C=C(\C#N)c2cc(OC)c3c(c2)OCO3)cc1`, the growth is -4.06% (active).
Then `CC(C)(C)OC(=O)NCc1cccc(N=C=S)c1`, with 39.4%; and `CCOC(=O)c1ccoc1`, with 95.7%.
Then `COc1c(NC=O)c2c(c([N+](=O)[O-])c1OC)C(=O)OC2`, with 113% and 93.1%; and `OCCNc1nc(NCCO)nc(Nc2ccc(C3=NN(c4cc(Cl)cc(Cl)c4)C(c4ccc(C(F)(F)F)cc4)C3)cc2)n1` (stereo unspecified), with 39.7%.
In the case of `C=C(CNCCO)[C@@H]1CC[C@]2(CO)CC[C@]3(C)[C@H](CC[C@@H]4[C@@]5(C)CCC(NCCc6ccc(O)cc6)C(C)(C)[C@@H]5CC[C@]43C)[C@@H]12` (stereo partly specified) it was -77.3% (active).
Turning to `CCCCCCCCCCCCCCCCNCCC[C@@H](C)[C@H]1CC[C@H]2[C@@H]3[C@H](OCCCN)C[C@@H]4C[C@H](OCCCN)CC[C@]4(C)[C@H]3C[C@H](OCCCN)[C@]12C`, the growth was -55.2% (active).
`Oc1ccc(C2OCCO2)c2cccnc12`: the growth is 62.4%.
In the case of `CN(C)CCN1C(=O)c2cccc3c(-c4ccc5ncn(C6CCCCC6)c5c4)ccc(c23)C1=O` it was 4.33% (active); in that of `CCCCCCCCCCCCCCCCCC1=NCCN1CCO`, 102%; in that of `Nc1ccccc1SC(CC(=O)c1ccccc1)c1c(Cl)cccc1Cl` (stereo unspecified), 64.7%.
In the case of `COc1ccc(-c2cc(-c3ccc(N(C)C)cc3)nc(NC(=O)c3cccnc3)n2)cc1`, the growth is 106%.
For the molecule `N#CC1=C(N)Oc2cc(N)ccc2C1c1ccc(F)cc1` (stereo unspecified), the growth was 45.1%.
